Calb biofilm kill: clotrimazole potentiators killing Candida biofilms, primary screen, with clotrimazole, Alamar Blue; inhibition, % at 6 µM; 85,000 tested, 0.14% active; C. albicans biofilm + clotrimazole;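 active = inhibition above 20%; inactive = inhibition below 20%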;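 also: preformed 24 hr biofilms exposed to compound for 48 hr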
EphB4 ephrin blk: EphB4-ephrin-B2 interaction antagonists, primary screen, biochemical, TNYL-RAW peptide probe, fluorescence polarization. Ephrin type-B receptor 4 (Homo sapiens), P54760. 97,000 tested, 0.15% active. EphB4 LBD / TNYL-RAW-Alexa532 peptide. inhibition, % at 7 µM;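 active = inhibition above the screen-wide mean inhibition plus 3 SD, cut at about 15% in these data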
MT1-MMP txn act: MT1-MMP promoter reporter activation – cell-based, luciferase luminescence, primary screen; HT1080 MT1-MMP promoter luciferase reporter, overnight; active compounds read high; activation factor at 10 µM; 86,000 tested, 0.16% active; AID 750, 2007;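 active = activation factor of at least 2 for MT1-MMP transcription at 10 µM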
ERa coact pot: enhancers of ERα–SRC-1 coactivator binding, primary screen, biochemical, TR-FRET, ERα LBD, low estradiol; TR-FRET ERalpha-LBD/SRC-Cy5 coactivator binding, 2 h; 100 = basal binding, no effect; coactivator binding (% of control), % at 25.6 µM; 86,000 tested, 1.3% active; AID 639, 2007; in the data active = activity above about 200%;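 also: binding measured in presence of low estradiol as agonist stimulus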
Target sequence (P03372 whole entry, looked up, the tested form may be a part): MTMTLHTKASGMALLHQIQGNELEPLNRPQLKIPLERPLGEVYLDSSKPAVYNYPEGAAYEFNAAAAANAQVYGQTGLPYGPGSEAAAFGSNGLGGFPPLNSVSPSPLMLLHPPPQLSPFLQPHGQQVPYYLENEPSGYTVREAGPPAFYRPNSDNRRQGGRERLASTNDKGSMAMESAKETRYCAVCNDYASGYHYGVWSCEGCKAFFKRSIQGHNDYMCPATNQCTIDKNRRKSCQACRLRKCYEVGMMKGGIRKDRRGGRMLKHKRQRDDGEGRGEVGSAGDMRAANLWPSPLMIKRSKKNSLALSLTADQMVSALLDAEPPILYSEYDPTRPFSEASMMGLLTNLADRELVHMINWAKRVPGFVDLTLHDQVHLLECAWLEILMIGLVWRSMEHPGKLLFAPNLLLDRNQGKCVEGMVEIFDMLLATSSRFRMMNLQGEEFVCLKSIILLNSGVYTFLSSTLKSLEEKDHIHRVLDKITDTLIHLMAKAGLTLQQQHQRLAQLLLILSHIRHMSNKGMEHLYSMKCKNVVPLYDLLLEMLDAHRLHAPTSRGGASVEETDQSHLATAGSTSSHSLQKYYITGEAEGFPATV
ERa SRC1 inh: ERα–SRC-1 coactivator interaction inhibitors, primary screen, biochemical, TR-FRET, ERα LBD, estradiol-bound. Estrogen receptor (Homo sapiens), P03372. 86,000 tested, 1.7% active. inhibition, % at 25.6 µM. AID 629, 2007. TR-FRET ER-alpha LBD / SRC-1 peptide; in the data active = inhibition above about 50%
ERb coact inh: inhibitors of ERβ-SRC1 coactivator interaction, primary screen, biochemical, TR-FRET, ERβ LBD, SRC-1 peptide | Estrogen receptor beta (Homo sapiens), Q92731 | TR-FRET ER-beta LBD / SRC1-Cy5 peptide binding; receptor agonist-loaded with 1 µM estradiol | inhibition, % at 25.6 µM | 86,000 tested, 1.3% active;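 active = compounds whose percent inhibition of the receptor-coactivator binding signal exceeds about 50% in the single-dose screen, limit read from the data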
Hits are given with their value; . = inactive; / = no result shown; [ ] = another dose, or the depositor's remark. Compounds with a hit are over-represented: about 3.2% of the library has one in this group of screens.

SMILES | Calb biofilm kill | EphB4 ephrin blk | MT1-MMP txn act | ERa coact pot | ERa SRC1 inh | ERb coact inh
N#Cc1nc(-c2ccc(OCc3ccc(Cl)cc3)cc2)oc1N1CCOCC1 | . | . | . | 277.6[fluorescence artefact?] | . | .
CC(=O)N1CC=CC1(C)C(=O)NCC1CC1 (stereo not drawn) | / | / | . | / | / | /
CC(Cc1ccc(O)c(O)c1)C(C)Cc1ccc(O)c(O)c1 (stereo not drawn) | . | / | . | . | 66 | 83[fluorescence artefact?]
CCCNC(=O)c1cccc(C(F)(F)F)c1 | / | . | / | / | / | /
CCOC(=O)c1ccc(NC(=O)N2CC(C)OC(C)C2)cc1 (stereo not drawn) | . | . | 2 | . | . | .
CCOc1ccc(Nc2cc(=O)oc3ccccc23)cc1 | . | . | . | 256 | . | .
c1cncc(-c2nc3ccccc3o2)c1 | . | . | . | . | . | .
COc1ccccc1NC(=O)c1ccccc1NC(=O)c1cc(Cl)ccc1NC(=O)c1ccco1 | . | . | . | . | 74.5 | .
COC(=O)c1ccc(C(NC(=O)OCc2ccccc2)/C(=C/[C@@H](C)C(=O)NCc2ccncc2)c2cccnc2)cc1 (stereo partly drawn) | / | / | . | / | / | /
Cc1ccc(Cn2c(SCCN3CCCCC3)nc3c2c(=O)n(C)c(=O)n3C)cc1 | . | 16 | . | . | . | .
Cc1sc(NC(=O)CSc2nnc3scc(-c4ccccc4)n23)c(C#N)c1C | . | . | . | 224[fluorescence artefact?] | . | .
Cc1ccc(OCC(=O)OC2CCS(=O)(=O)C2)cc1 (stereo not drawn) | . | . | . | . | . | .
CCCn1c(NCc2ccco2)nc2c1c(=O)n(C)c(=O)n2C | . | . | . | . | 63.7[fluorescence artefact?] | 52.9[fluorescence artefact?]
O=C(Nc1ccccc1)c1ccc2nc(-c3ccco3)c(-c3ccco3)nc2c1 | . | . | . | . | 90[fluorescence artefact?] | 88[fluorescence artefact?]
Cc1ccc(C(c2sc3nc(C)nn3c2O)N2CCN(c3ccccc3F)CC2)cc1 (stereo not drawn) | / | . | . | . | . | 72.0[fluorescence artefact?]
CC(C)Oc1ccc(C(=O)N/N=C/c2ccc(-c3ccc(S(=O)(=O)Nc4ncccn4)cc3)o2)cc1 | . | . | . | . | . | .
COC(=O)[C@@]1(Cc2ccccc2)[C@H]2c3cc(C(=O)N(C)C)n(Cc4ccc(O)c(OC)c4)c3C[C@H]2CN1C(=O)c1ccccc1 | / | / | . | / | / | /
c1ccc(Cn2c(CSc3nnnn3-c3ccccc3)nc3ccccc32)cc1 | . | . | . | . | 64[fluorescence artefact?] | .
O=S(=O)(NCc1ccc(Cl)cc1)c1cnc[nH]1 | . | . | . | . | . | .
Cc1csc2ncc(C(=O)Nc3ccon3)c(=O)n12 | . | . | . | . | . | .
Cc1cc(NC(=O)COc2ncnc3sc(C)c(C)c23)no1 | . | . | . | . | . | .
Cc1oc(-c2ccccc2Cl)cc1-c1nn2c(-c3ccco3)nnc2s1 | . | / | . | . | 58 | 52[fluorescence artefact?]
Cc1ccc(S(=O)(=O)C2(C(=O)N3CCCCCC3)CC2)cc1 | . | . | . | . | . | 80[fluorescence artefact?]
COc1ccc(Cl)c(Cn2c(NCc3ccco3)nc3c2c(=O)n(C)c(=O)n3C)c1 | . | . | / | . | 80.8[fluorescence artefact?] | 53.5[fluorescence artefact?]
Cn1cc(-c2nnnn2-c2cccc(C(F)(F)F)c2)c(C(F)(F)F)n1 | / | . | / | / | / | /
SMILES | Calb biofilm kill | EphB4 ephrin blk | MT1-MMP txn act | ERa coact pot | ERa SRC1 inh | ERb coact inh
CCOCCOCCC(C(=O)OCC)P(=O)(c1ccccc1)c1ccccc1 (stereo not drawn) | . | . | . | . | . | .
CCc1nnc2sc(-c3ccc(NC(=O)c4ccc5c(c4)OCCO5)cc3)nn12 | . | . | . | 326 | . | .
COc1ccc(NS(=O)(=O)c2ccc(N)c(C(=O)O)c2)cc1 | . | . | . | . | 57[fluorescence artefact?] | .
CCC(=O)/C=C1/Sc2ccc(OC)cc2N1CC | . | . | . | . | . | 99.4[fluorescence artefact?]
CN(C)S(=O)(=O)c1ccc(NC(=O)N2CCN(c3ccccc3)CC2)cc1 | / | . | / | / | / | /
CCCC(=O)N1CCN(c2ccc(C(=O)c3ccc(OC)c(Br)c3)cc2F)CC1 | . | / | . | . | . | .
CC1Cc2ccccc2N1C(=O)CSc1nc2cc3c(cc2cc1C#N)OCO3 (stereo not drawn) | / | . | . | 298[fluorescence artefact?] | . | .
CCCn1c(N)c(C(=O)CSc2nc(C)cs2)c(=O)n(C)c1=O | . | . | . | . | . | .
COc1ccc(NC(=O)c2ccco2)cc1N | . | . | . | . | 55.4 | 60.9
CN(CC(=O)N1CCN(c2ccccn2)CC1)S(=O)(=O)c1ccccc1 | . | . | . | . | . | .
O=C(CN1C(=O)C2C3C=CC(C3)C2C1=O)NCc1ccco1 (stereo not drawn) | . | . | . | . | . | .
O=C(COC(=O)C12CC3CC(CC(O)(C3)C1)C2)N1CCN(S(=O)(=O)c2ccc(Cl)cc2)CC1 | . | . | . | . | . | .
Nc1c(C(=O)Nc2ccccc2)sc2nc(-c3ccco3)ccc12 | . | . | . | . | 69[fluorescence artefact?] | 58[fluorescence artefact?]
O=C(NC1CCCc2ccccc21)C1CCN(c2c(N3CCCC3)c(=O)c2=O)CC1 (stereo not drawn) | . | / | . | . | . | .
CC1CCCN(C(=O)COC(=O)c2n[nH]c3ccccc23)C1 (stereo not drawn) | . | . | . | . | 57 | .
COC(=O)c1ccc(N2C(=O)CC(N(C)Cc3ccccc3)C2=O)cc1 (stereo not drawn) | . | . | . | . | . | .
COc1ccc(NS(=O)(=O)c2ccc(SC)cc2)cc1 | . | . | / | . | . | .
Cc1ccc(N=Cc2cccc(O)c2O)c(C)c1 | / | . | . | / | / | /
Cc1nn(-c2ccc(F)cc2)c2sc(C(=O)OCC(=O)N3CCC(C)CC3)cc12 | . | . | . | . | . | .
Cc1noc(C)c1COC(=O)c1cc2c3ccccc3n(C)c2s1 | . | . | . | 751 | . | .
O=C(Oc1ccc(N2C(=O)CCC2=O)cc1)c1ccco1 | . | . | . | . | 60 | .
COc1ccccc1-c1nn2c(-c3ccc(C(C)(C)C)cc3)nnc2s1 | . | / | . | 241 | . | .
C/C(N)=C(/C#N)C(=O)CSc1nnc(Nc2ccccc2C)s1 | . | . | . | . | 51[fluorescence artefact?] | 65
Cc1cccc(CCNC(=O)C2CCN(S(=O)(=O)c3c(C)nn(C)c3C)CC2)c1 | . | . | . | . | . | .
CCC(Sc1nc2cc3c(cc2c(=O)n1Cc1ccco1)OCO3)C(=O)Nc1ccccc1OC (stereo not drawn) | . | . | . | . | 87.7[fluorescence artefact?] | .
O=C(Nc1cccnc1)c1cc(-c2ccc3c(c2)OCO3)on1 | . | . | . | 405 | . | .
